PubChem BioAssay
The source made the active and inactive calls.

Legend:
[1] = system: Plasmodium falciparum Sir2 (PF13_0152, Sir2A); test: Plasmodium falciparum Sir2A binding compounds – biochemical, small-molecule microarray, 635 nm fluorescence, primary screen (AID 1098); details: fluorescence 635 nm, higher = more signal;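 further: score merges spot fluorescence intensity with its signal-to-noise ratio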
[2] = probe aDKK1 binding to arrayed compounds – biochemical, biotinylated probe, 635/667 nm fluorescence, primary screen (AID 1099); details: small-molecule microarray, higher = more signal;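 further: score merges 667nm spot fluorescence with signal to noise across triplicate slides; reference of the scale not given here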
[3] = probe aCHRDL2 binding to arrayed compounds – biochemical, biotinylated probe, 635/667 nm fluorescence, primary screen (AID 1100); details: small-molecule microarray, higher = more signal
[4] = change in splice reporter luminescence, either direction, cell-based, HEK293, spliceosome inhibition project, primary screen (AID 1101); details: HEK293 splicing luciferase reporter, 24 h, higher = more signal, called active from +8 up or from −8 down;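 further: HEK293 cells carrying a splicing-competent luciferase reporter gene; test concentration not given here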
[5] = target: Fibroblast growth factor 10 (Homo sapiens) (UniProt O15520); test: compounds binding fibroblast growth factor 10 – biochemical, small-molecule microarray, 635 nm fluorescence, primary screen (AID 1102); details: FGF10 binding, fluorescence 635 nm, higher = more signal
[6] = system: glycogen synthase kinase-3 (GSK3A per assay name; protocol says GSK3B); test: compounds binding glycogen synthase kinase-3 – biochemical, small-molecule microarray, 635 nm fluorescence, GSK3A, primary screen (AID 1103); details: fluorescence 635 nm, higher = more signal; further: the record names both GSK3A and GSK3B
[7] = target: Epidermal growth factor receptor (Homo sapiens) (UniProt P00533); test: compounds binding epidermal growth factor receptor – biochemical, small-molecule microarray, 635 nm fluorescence, primary screen (AID 1104); details: EGFR binding, higher = more signal;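 further: score merges 667 nm emission intensity with spot signal to noise over triplicate slides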
[8] = target: Follistatin-related protein 3 (Homo sapiens) (UniProt O95633); test: compounds binding follistatin-related protein 3 – biochemical, small-molecule microarray, 635 nm fluorescence, primary screen (AID 1105); details: FSTL3 binding, higher = more signal;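 further: score merges emission near 667 nm and signal to noise per printed spot across three slides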
[9] = target: Dickkopf-related protein 1 (Homo sapiens) (UniProt O94907); test: small molecules binding DKK1 protein – biochemical, small-molecule microarray, 635 nm fluorescence scan, primary screen (AID 1106); details: higher = more signal;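 further: score merges emission near 667 nm with signal to noise over three replicate slides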
[10] = system: Inhibin beta A chain (activin A); test: small molecules binding activin A – biochemical, small-molecule microarray, 635 nm fluorescence scan, primary screen (AID 1107); details: INHBA, higher = more signal;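 further: mouse activin A protein probed at 4.33 µg/mL on printed slides; score merges bound-protein fluorescence near 667 nm with spot signal-to-noise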

Epidermal growth factor receptor (Homo sapiens), sequence (P00533 whole entry, looked up): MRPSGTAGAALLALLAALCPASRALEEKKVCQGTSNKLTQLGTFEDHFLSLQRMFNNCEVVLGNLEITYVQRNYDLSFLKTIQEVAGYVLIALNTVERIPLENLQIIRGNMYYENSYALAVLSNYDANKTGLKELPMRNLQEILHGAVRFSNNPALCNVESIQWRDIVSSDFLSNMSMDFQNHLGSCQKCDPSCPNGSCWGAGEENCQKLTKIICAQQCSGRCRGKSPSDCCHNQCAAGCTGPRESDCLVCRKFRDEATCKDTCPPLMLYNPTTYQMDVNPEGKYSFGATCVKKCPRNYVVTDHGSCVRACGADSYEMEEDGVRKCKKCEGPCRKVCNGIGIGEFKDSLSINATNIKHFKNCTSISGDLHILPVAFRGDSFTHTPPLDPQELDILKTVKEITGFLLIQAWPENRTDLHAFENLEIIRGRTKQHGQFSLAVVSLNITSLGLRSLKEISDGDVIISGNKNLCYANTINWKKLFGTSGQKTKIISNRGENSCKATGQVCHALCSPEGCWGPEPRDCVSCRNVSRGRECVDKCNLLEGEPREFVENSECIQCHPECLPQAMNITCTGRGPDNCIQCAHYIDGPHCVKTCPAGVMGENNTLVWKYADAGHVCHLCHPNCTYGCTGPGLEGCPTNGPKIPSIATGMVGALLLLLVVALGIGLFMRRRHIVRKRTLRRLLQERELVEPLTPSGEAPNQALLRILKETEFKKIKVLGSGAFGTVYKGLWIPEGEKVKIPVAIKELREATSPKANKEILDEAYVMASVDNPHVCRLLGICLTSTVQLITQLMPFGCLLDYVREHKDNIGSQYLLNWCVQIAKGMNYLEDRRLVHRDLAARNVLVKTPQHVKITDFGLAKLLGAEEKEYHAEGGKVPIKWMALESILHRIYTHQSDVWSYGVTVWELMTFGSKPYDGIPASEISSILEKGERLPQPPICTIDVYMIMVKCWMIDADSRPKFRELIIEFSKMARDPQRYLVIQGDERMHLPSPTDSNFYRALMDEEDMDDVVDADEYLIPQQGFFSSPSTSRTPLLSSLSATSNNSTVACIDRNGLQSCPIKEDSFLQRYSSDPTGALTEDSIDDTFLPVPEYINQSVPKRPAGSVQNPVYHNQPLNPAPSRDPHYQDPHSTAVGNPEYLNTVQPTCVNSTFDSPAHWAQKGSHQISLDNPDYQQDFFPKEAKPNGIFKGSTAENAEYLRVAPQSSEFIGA
Fibroblast growth factor 10 (Homo sapiens), sequence (O15520 whole entry, looked up): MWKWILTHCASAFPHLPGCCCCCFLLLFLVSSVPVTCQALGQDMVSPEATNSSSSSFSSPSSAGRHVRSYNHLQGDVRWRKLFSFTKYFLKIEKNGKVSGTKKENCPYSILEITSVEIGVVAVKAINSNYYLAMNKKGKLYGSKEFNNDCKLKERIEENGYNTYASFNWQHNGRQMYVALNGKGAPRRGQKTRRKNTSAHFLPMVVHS
Dickkopf-related protein 1 (Homo sapiens), sequence (O94907 whole entry, looked up): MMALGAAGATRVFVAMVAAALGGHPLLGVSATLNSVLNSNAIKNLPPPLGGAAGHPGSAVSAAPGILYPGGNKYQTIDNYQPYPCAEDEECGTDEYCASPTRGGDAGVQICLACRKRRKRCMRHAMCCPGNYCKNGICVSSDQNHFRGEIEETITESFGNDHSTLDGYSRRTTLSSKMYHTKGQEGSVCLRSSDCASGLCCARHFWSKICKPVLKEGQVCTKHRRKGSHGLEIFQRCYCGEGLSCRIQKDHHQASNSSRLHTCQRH
Follistatin-related protein 3 (Homo sapiens), sequence (O95633 whole entry, looked up): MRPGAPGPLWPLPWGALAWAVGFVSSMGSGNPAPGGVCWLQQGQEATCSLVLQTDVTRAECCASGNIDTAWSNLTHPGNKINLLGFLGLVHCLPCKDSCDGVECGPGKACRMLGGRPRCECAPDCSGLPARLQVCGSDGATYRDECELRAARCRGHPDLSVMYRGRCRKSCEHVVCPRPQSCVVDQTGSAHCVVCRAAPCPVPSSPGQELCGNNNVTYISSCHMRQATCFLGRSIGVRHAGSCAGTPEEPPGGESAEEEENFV

**Q.** For `COC(=O)[C@@]1(Cc2ccc(F)cc2)[C@H]2c3cc(C(=O)N4CCCC4)n(CCc4c[nH]c5ccccc45)c3C[C@H]2CN1C(=O)c1ccccc1`, which composite z-score [1] is on record?
**A.** 0.539

**Q.** And the composite z-score [2]?
**A.** 0.948

**Q.** What about the composite z-score [3] of the same molecule?
**A.** 1.03

**Q.** What about the z-score [4] of the same molecule?
**A.** -0.593 (inactive)

**Q.** And the composite z-score [5]?
**A.** 0.894

**Q.** What about the composite z-score [6] of the same molecule?
**A.** 1.32

**Q.** What about the composite z-score [7] of the same molecule?
**A.** 0.549

**Q.** And the composite z-score [8]?
**A.** 1.21

**Q.** What about the composite z-score [9] of the same molecule?
**A.** 0.113

**Q.** What about the composite z-score [10] of the same molecule?
**A.** 0.834

**Q.** For `CC1=C2[C@@H](CCc3ccccc3)OB(O)C[C@@H]2[C@@H]2C(=O)N(Cc3ccccc3)C(=O)[C@@H]2C1`, which composite z-score [1] is on record?
**A.** 0.294

**Q.** What about the composite z-score [2] of the same molecule?
**A.** -0.155

**Q.** And the composite z-score [3]?
**A.** -0.395

**Q.** What about the z-score [4] of the same molecule?
**A.** 0.81 (inactive)

**Q.** What about the composite z-score [5] of the same molecule?
**A.** 0.631

**Q.** What about the composite z-score [6] of the same molecule?
**A.** 0.717

**Q.** And the composite z-score [7]?
**A.** 0.427

**Q.** What about the composite z-score [8] of the same molecule?
**A.** 0.746

**Q.** And the composite z-score [9]?
**A.** 0.405

**Q.** What about the composite z-score [10] of the same molecule?
**A.** 0.654

**Q.** Which composite z-score [1] does the source give for `CCCN1C(=O)[C@]2(Cc3ccccc31)N=C(c1ccc(OCCCO)cc1)O[C@@H]2c1ccccc1` here?
**A.** 1.07

**Q.** What about the composite z-score [2] of the same molecule?
**A.** 0.0194

**Q.** What about the composite z-score [3] of the same molecule?
**A.** 0.865

**Q.** And the z-score [4]?
**A.** -0.898 (inactive)

**Q.** And the composite z-score [5]?
**A.** 0.592

**Q.** And the composite z-score [6]?
**A.** 1.26

**Q.** What about the composite z-score [7] of the same molecule?
**A.** -0.489

**Q.** What about the composite z-score [8] of the same molecule?
**A.** 0.515

**Q.** What about the composite z-score [9] of the same molecule?
**A.** -0.303

**Q.** And the composite z-score [10]?
**A.** 0.72

**Q.** For `Cc1ccc(C(C)CC(O)C2C=CC3C(=O)N(c4ccccc4)C(=O)C3N2Nc2ccccc2)o1` (stereo not given), which composite z-score [1] is on record?
**A.** 0.844

**Q.** And the composite z-score [2]?
**A.** 1.01

**Q.** What about the composite z-score [3] of the same molecule?
**A.** 0.693

**Q.** What about the z-score [4] of the same molecule?
**A.** -0.392 (inactive)

**Q.** And the composite z-score [5]?
**A.** 0.981

**Q.** And the composite z-score [6]?
**A.** 1.28

**Q.** What about the composite z-score [7] of the same molecule?
**A.** 0.554

**Q.** What about the composite z-score [8] of the same molecule?
**A.** 1.2

**Q.** And the composite z-score [9]?
**A.** -0.174

**Q.** And the composite z-score [10]?
**A.** 0.843

**Q.** Which results are given for `CCC1=C2CN(Cc3ccccc3)[C@@H](C(=O)Cc3ccccc3)C2C=CCC1` (stereo not given in full)?
**A.** composite z-score [1]: 1.46; composite z-score [2]: -0.0616; composite z-score [3]: -0.141; z-score [4]: -1.04 (inactive); composite z-score [5]: 0.57; composite z-score [6]: -0.439; composite z-score [7]: -0.42; composite z-score [8]: 0.532; composite z-score [9]: 0.118; composite z-score [10]: 0.749

**Q.** Which composite z-score [1] does the source give for `CCCNC(=O)[C@@]1(Sc2ccc(C)cc2)CC(=O)N(C2Cc3ccccc3C2)[C@@H]1c1ccc(CO)cc1I` here?
**A.** 0.401

**Q.** And the composite z-score [2]?
**A.** 0.551

**Q.** And the composite z-score [3]?
**A.** 0.7

**Q.** And the z-score [4]?
**A.** -0.272 (inactive)

**Q.** What about the composite z-score [5] of the same molecule?
**A.** -0.189

**Q.** And the composite z-score [6]?
**A.** -0.0794

**Q.** What about the composite z-score [7] of the same molecule?
**A.** -0.172

**Q.** What about the composite z-score [8] of the same molecule?
**A.** -0.268

**Q.** And the composite z-score [9]?
**A.** -0.236

**Q.** And the composite z-score [10]?
**A.** 1.04

**Q.** With `CC(C)N1C(=O)C[C@@](C(=O)O)(c2ccc([N+](=O)[O-])cc2)[C@H]1c1ccc(CO)cc1` as the molecule, how does the composite z-score [1] read?
**A.** 1.08

**Q.** What about the composite z-score [2] of the same molecule?
**A.** 0.744

**Q.** What about the composite z-score [3] of the same molecule?
**A.** 1.11

**Q.** And the z-score [4]?
**A.** -0.186 (inactive)

**Q.** And the composite z-score [5]?
**A.** -0.443

**Q.** And the composite z-score [6]?
**A.** -0.381

**Q.** What about the composite z-score [7] of the same molecule?
**A.** -1.12

**Q.** And the composite z-score [8]?
**A.** -0.633

**Q.** What about the composite z-score [9] of the same molecule?
**A.** -0.803

**Q.** What about the composite z-score [10] of the same molecule?
**A.** 0.593

**Q.** Which composite z-score [1] does the source give for `CC(=O)N1CC2(CC2)CC1c1ccccc1` (stereo not given) here?
**A.** -0.295

**Q.** What about the composite z-score [2] of the same molecule?
**A.** 0.234

**Q.** And the composite z-score [3]?
**A.** -0.0067

**Q.** And the z-score [4]?
**A.** 0.665 (inactive)

**Q.** What about the composite z-score [5] of the same molecule?
**A.** 0.281

**Q.** And the composite z-score [6]?
**A.** 0.152

**Q.** And the composite z-score [7]?
**A.** 0.461

**Q.** And the composite z-score [8]?
**A.** -0.154

**Q.** What about the composite z-score [9] of the same molecule?
**A.** -0.0538

**Q.** And the composite z-score [10]?
**A.** 0.791

**Q.** What does the source list for `CC(CO)N1C(=O)[C@]2(C)C3C(=O)OCCC/C=C\[C@H]3OC23C=CCN(c2ccc(Cl)cc2)C(=O)[C@@H]13` (stereo not given in full)?
**A.** composite z-score [1]: -0.714; composite z-score [2]: -0.0842; composite z-score [3]: 0.167; z-score [4]: -0.712 (inactive); composite z-score [5]: -0.39; composite z-score [6]: -0.558; composite z-score [7]: -0.558; composite z-score [8]: -0.798; composite z-score [9]: -0.0396; composite z-score [10]: -0.0439

**Q.** What does the source list for `CCCCCCCCCC(O)C1C=CC2C(=O)N(c3ccccc3)C(=O)C2N1Nc1cc(OC)c(OC)c(OC)c1` (stereo not given)?
**A.** composite z-score [1]: 1.04; composite z-score [2]: -0.0249; composite z-score [3]: 0.662; z-score [4]: -0.901 (inactive); composite z-score [5]: -0.4; composite z-score [6]: -0.214; composite z-score [7]: -0.381; composite z-score [8]: -0.246; composite z-score [9]: -1.12; composite z-score [10]: 0.655

**Q.** For `CC1CC/C=C\[C@H]2OC34C=CCN(c5ccc6ccccc6c5)C(=O)[C@H]3N(CCCO)C(=O)[C@@H]4C2C(=O)O1` (stereo not given in full), which composite z-score [1] is on record?
**A.** 0.0565

**Q.** What about the composite z-score [2] of the same molecule?
**A.** -0.179

**Q.** And the composite z-score [3]?
**A.** 1.07

**Q.** What about the z-score [4] of the same molecule?
**A.** 0.738 (inactive)

**Q.** And the composite z-score [5]?
**A.** -1.32

**Q.** And the composite z-score [6]?
**A.** -0.592

**Q.** And the composite z-score [7]?
**A.** -1.2

**Q.** And the composite z-score [8]?
**A.** -0.912

**Q.** What about the composite z-score [9] of the same molecule?
**A.** -2.16

**Q.** What about the composite z-score [10] of the same molecule?
**A.** -0.223
